{"source": "PubChem BioAssay AID1051", "about": "(The Scripps Research Institute Molecular Screening Center, 2008)", "note": "In all, about 99,000 compounds went through this assay and about 340 (0.34%) were called active. Only a selection was taken, and actives are over-represented in it overall. Values without a mark were called inactive. Cut-off read from the data, not from the text of the source: active = TR-FRET ratio above about 2300; inactive = the rest.", "data": [{"test": "TR-FRET detection interference compounds, primary screen, artefact control for PPARgamma SRC-1 recruitment agonists, biochemical, TR-FRET emission ratio (AID 1051)", "details": "TR-FRET detection artefact counter-screen, at 8 µM, stronger effect = higher value", "values": [{"smiles": "CCOC(=O)c1c(C)[nH]c(=S)c(C#N)c1-c1ccccc1", "TR-FRET ratio": 1630}, {"smiles": "O=C(NNC1=C(C(=O)C(F)(F)F)CCC1)c1ccncc1", "TR-FRET ratio": 1980}, {"smiles": "CCOC(=O)CCCNC(=O)COC(=O)/C=C/c1ccc2c(c1)OCO2", "TR-FRET ratio": 1620}, {"smiles": "CNC(=O)NC(=O)C(OC(=O)c1cccc(S(=O)(=O)N2CCCCC2)c1)c1ccccc1", "note": "(stereo not drawn)", "TR-FRET ratio": 1550}, {"smiles": "CC(=O)OC(COc1ccc(F)cc1)Cn1cnc2ccccc21", "note": "(stereo not drawn)", "TR-FRET ratio": 1950}, {"smiles": "CCN(CC)c1ccc(C(=O)c2cnc(/N=C/N(C)C)s2)cc1", "TR-FRET ratio": 1790}, {"smiles": "CN(C)C(=O)N1CCNCC1", "TR-FRET ratio": 1920}, {"smiles": "CN(CCOc1ccc(Br)cc1)CC(=O)Nc1cccc(S(=O)(=O)NC2=NCCC2)c1", "TR-FRET ratio": 1830}, {"smiles": "Cc1cccc(-c2ncc(CN3CCC(CO)(CCCc4ccccc4)CC3)cn2)c1", "TR-FRET ratio": 1880}, {"smiles": "Cc1ccc(C2NC(C(=O)O)CS2)cc1", "note": "(stereo not drawn)", "TR-FRET ratio": 1760}, {"smiles": "COc1ccc(NC(=O)COC(=O)c2ccncc2)c(OC)c1", "TR-FRET ratio": 1980}, {"smiles": "O=C(Nc1ccc(N2CCN(C(=O)c3cccs3)CC2)cc1)c1cccnc1Cl", "TR-FRET ratio": 1580}, {"smiles": "CCOC(=O)Cc1csc(NC(=O)CSc2ccc(Br)cc2)n1", "TR-FRET ratio": 1780}, {"smiles": "Cc1ccc(-c2cc(C(=O)NCc3cn(C)nc3C)c3cc(Br)ccc3n2)cc1", "TR-FRET ratio": "2880 (active)"}, {"smiles": "CCOc1cnc(-c2c(-c3ccccc3Cl)noc2C)o1", "TR-FRET ratio": 1830}, {"smiles": "S=C(Cc1ccc(Cl)cc1)N1CCOCC1", "TR-FRET ratio": 2050}, {"smiles": "Cc1nc(N2CCN(c3ccccn3)CC2)c2c(C)c(C(=O)Nc3ccc(F)cc3)sc2n1", "TR-FRET ratio": 1920}, {"smiles": "Cc1nn(C)c(C(=O)NNC(=S)NC2CCCCC2)c1Cl", "TR-FRET ratio": 1630}, {"smiles": "CCSC1=NCCN1C(=O)c1ccc(S(=O)(=O)N(CC)CC)cc1", "TR-FRET ratio": 1800}, {"smiles": "COc1cc(/C=C/C(=O)OCC(=O)N2CCOCC2)ccc1OCC#N", "TR-FRET ratio": 1960}, {"smiles": "CC(=O)N1c2ccccc2N(Cc2ccc([N+](=O)[O-])cc2)C(=O)C1(C)C", "TR-FRET ratio": 1840}, {"smiles": "Cc1nc(N2CCC(C)CC2)c2c(C)c(C(=O)Nc3cc(F)ccc3C)sc2n1", "TR-FRET ratio": "2400 (active)"}, {"smiles": "CCOc1c(CNCc2ccc(C(=O)O)cc2)cccc1OC", "TR-FRET ratio": 1910}, {"smiles": "COc1ccc(C/C(C)=N/NC(=O)c2ccncc2)cc1", "TR-FRET ratio": 1920}, {"smiles": "Cc1ccc(N2C(=O)C(NC(=O)c3c(F)cccc3F)(C(F)(F)F)C3=C2CC(C)(C)CC3=O)cc1", "note": "(stereo not drawn)", "TR-FRET ratio": 1770}, {"smiles": "CCN1CCN(CC(=O)c2cc(OC)c(OC)c(OC)c2)CC1", "TR-FRET ratio": 1990}, {"smiles": "C/C(N)=C(/C#N)C(=O)COC(=O)C1CCN(C(=O)c2ccc(Cl)cc2)CC1", "TR-FRET ratio": 1880}, {"smiles": "CCN(CC)S(=O)(=O)c1ccc(Cl)c(NC(=O)c2ccncc2)c1", "TR-FRET ratio": 1750}, {"smiles": "O=C(c1ccc(OC2CCN(Cc3ccccn3)CC2)cc1)N1CCCCCC1", "TR-FRET ratio": 1590}, {"smiles": "Cc1cc(C)cc(NC(=S)NCCCN2CCOCC2)c1", "TR-FRET ratio": 1640}, {"smiles": "Cc1cccc(NC(=O)c2sc(-c3ccccc3)nc2-c2ccc([N+](=O)[O-])cc2)c1", "TR-FRET ratio": 1770}, {"smiles": "O=C(CO/N=C/c1ccc(OC(F)F)cc1)NCc1ccc(F)cc1", "TR-FRET ratio": 1970}, {"smiles": "COc1ccccc1-c1nnc(NC(=O)c2cccc(N3C(=O)CCC3=O)c2)o1", "TR-FRET ratio": 1920}, {"smiles": "O=C(Nc1ccccc1)N1CCN(C(=O)Nc2ccccc2)CC1", "TR-FRET ratio": 1700}, {"smiles": "N#Cc1c(-c2ccc(Cl)cc2)c2c([nH]c1=S)CCCC2", "TR-FRET ratio": "2380 (active)"}, {"smiles": "Cc1ccc(NS(=O)(=O)c2cccs2)cc1S(=O)(=O)N1CCCCCC1", "TR-FRET ratio": "2400 (active)"}, {"smiles": "CC1CCCCC1NC(=O)COC(=O)Cc1ccc(Br)cc1", "note": "(stereo not drawn)", "TR-FRET ratio": 1500}, {"smiles": "COc1cc(NC(=O)COC(=O)CSc2ccc3ccccc3c2)c(C)cc1[N+](=O)[O-]", "TR-FRET ratio": 1730}, {"smiles": "CCOc1cc(CNn2c(C)nnc2SCC(=O)NC(C)(C)C)ccc1OCC(=O)NC(C)(C)C", "TR-FRET ratio": 1840}, {"smiles": "O=C(Cc1cccs1)Nc1cccc(-c2nc3ccccc3[nH]2)c1", "TR-FRET ratio": 1820}, {"smiles": "CC(C)OC(=O)CN1CCN(c2ccc(Cl)cc2)CC1", "TR-FRET ratio": 1890}, {"smiles": "Cc1ccnc(NS(=O)(=O)c2ccc(NC(=O)c3ccc(S(=O)(=O)N(C)C)cc3)cc2)n1", "TR-FRET ratio": 1700}, {"smiles": "COCC(C)NC(=O)CSc1nc2nn(-c3ccccc3)c(=O)c-2c2n1CCCCC2", "note": "(stereo not drawn)", "TR-FRET ratio": 1600}, {"smiles": "COc1cccc(NC(=S)NC(=O)c2c(Cl)c(C)nn2C)c1", "TR-FRET ratio": "2600 (active)"}, {"smiles": "CSc1ccc(/C=N/N2CCN(Cc3ccccc3Cl)CC2)cc1", "TR-FRET ratio": 1700}, {"smiles": "Cc1cc(C)nc(/N=C2\\NC(=O)CC(C(=O)O)N2c2ccc(Cl)cc2Cl)n1", "note": "(stereo not drawn)", "TR-FRET ratio": 1900}, {"smiles": "CCOC(=O)C1CCCN(C(=O)c2cccc(S(=O)(=O)N3CCOCC3)c2)C1", "note": "(stereo not drawn)", "TR-FRET ratio": 1820}, {"smiles": "Cc1sc2nc(CC(N)=O)[nH]c(=O)c2c1-c1ccccc1", "TR-FRET ratio": 1690}]}]}
